PubChem BioAssay
Calls of active or inactive are those of the source. Unless noted, how the calls were made is not given here.

Tests used:
[1] = tested on: Wnt5a (protein binding on small-molecule microarray); test: small molecules binding Wnt5a protein – biophysical, small-molecule microarray, 635/667 nm fluorescence, primary screen (AID 1142); settings: 635 nm fluorescence, higher = more signal;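 further: fluorescence read at 667 nm with signal to noise per printed feature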
[2] = ATP-based viability of Huh7 replicon cells – cell-based, CellTiter-Glo luminescence, basal, 48 h, cytotoxicity control for HCV replication inhibitor project, primary screen (AID 1143); settings: higher = more signal, called active from +8 up or from −8 down;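 further: Huh7 hepatoma cells carrying a hepatitis C replication reporter with no stimulus; test concentration not given here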
[3] = Pseudomonas biofilm growth suppression – PAO1 strain, BacTiter-Glo luminescence, LB-PBS, primary screen (AID 1144); settings: P. aeruginosa PAO1 biofilm, 12 h, higher = more signal
[4] = basal CRE-LacZ reporter activity in PC12 – cell-based, unstimulated, primary screen (AID 1145); settings: no forskolin, luminescence, 4.5 h, higher = more signal, called active from +8 up or from −8 down
[5] = forskolin-driven CRE-LacZ activity in PC12 – cell-based, CRE-LacZ reporter, forskolin-stimulated, primary screen (AID 1146); settings: luminescence, 4.5 h, higher = more signal, called active from +8 up or from −8 down;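 further: PC12 cells with 6xCRE LacZ reporter stimulated by forskolin 10 µM; beta-galactosidase reporter signal reflecting CREB driven transcription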
[6] = target: Streptavidin (Streptomyces avidinii) (UniProt P22629); test: compounds binding control protein streptavidin – biophysical, small-molecule microarray, 635/667 nm fluorescence, artefact control for SMM compound annotation, primary screen (AID 1147); settings: higher = more signal;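 further: signal reflects streptavidin binding to arrayed compounds as a control protein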
Sequence of Streptavidin (Streptomyces avidinii) (P22629 whole entry, looked up): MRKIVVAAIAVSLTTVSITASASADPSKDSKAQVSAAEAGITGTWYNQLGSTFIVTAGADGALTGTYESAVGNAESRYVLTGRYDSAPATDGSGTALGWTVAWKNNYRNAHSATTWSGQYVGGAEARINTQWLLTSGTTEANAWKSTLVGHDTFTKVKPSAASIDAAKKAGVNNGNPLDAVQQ

[7] = probe aInhba binding on compound microarray – biochemical, small-molecule microarray, 635/667 nm fluorescence, primary screen (AID 1148); settings: higher = more signal;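 further: score merges 667nm spot fluorescence with signal-to-noise for antibody binding to printed compounds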
Torsin-1A (Homo sapiens) [8] = target: Torsin-1A (Homo sapiens) (UniProt O14656); test: TOR1A wild-type binding on microarray – cell lysate, small-molecule microarray, lysate, 635/667 nm, primary screen (AID 1149); settings: COS7 hTOR1A-WT lysate, 635 nm fluorescence, higher = more signal
Sequence of Torsin-1A (Homo sapiens) (O14656 whole entry, looked up): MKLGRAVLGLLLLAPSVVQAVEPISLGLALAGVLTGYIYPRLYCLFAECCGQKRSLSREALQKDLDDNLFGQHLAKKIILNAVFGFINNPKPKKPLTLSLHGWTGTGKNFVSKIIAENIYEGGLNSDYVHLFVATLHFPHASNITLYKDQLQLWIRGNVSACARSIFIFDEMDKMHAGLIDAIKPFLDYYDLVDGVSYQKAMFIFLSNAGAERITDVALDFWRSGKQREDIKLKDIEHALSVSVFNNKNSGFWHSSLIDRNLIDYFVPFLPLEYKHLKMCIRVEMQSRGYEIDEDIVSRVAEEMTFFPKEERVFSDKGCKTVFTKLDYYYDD

Torsin-1A (Homo sapiens) [9] = target: Torsin-1A (Homo sapiens) (UniProt O14656); test: torsin A mutant lysate binding on microarrays – cell lysate, small-molecule microarray, COS7 lysate, 635/667 nm fluorescence, primary screen (AID 1150); settings: COS7 hTOR1A mutant lysate, 635 nm fluorescence, higher = more signal;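 further: score pools 667 nm emission and signal to noise measuring lysate protein binding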
[10] = tested on: Sonic hedgehog protein (Shh); test: Sonic hedgehog microarray binding compounds – biochemical, small-molecule microarray, 635/667 nm fluorescence, primary screen (AID 1151); settings: 635 nm fluorescence, higher = more signal;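 further: Shh protein binding to compounds spotted on small-molecule microarray slides; score combines spot fluorescence intensity with signal-to-noise across triplicate slides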
[11] = optical density shifts of acrAB sulA E. coli – strain DRC41, OD650, 48 h, E. coli filamentation inducer project, primary screen (AID 1152); settings: higher = more signal, called active from +8 up or from −8 down;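 further: E. coli MC1000 strain DRC41 lacking acrAB efflux pump and sulA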
[12] = probe aLefty1 binding on compound microarray – biochemical, small-molecule microarray, 635/667 nm fluorescence, primary screen (AID 1153); settings: higher = more signal;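 further: score merges spot fluorescence with signal-to-noise ratio from the scanned slide images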
[13] = plasmodial surface anion channel blockers, osmotic lysis – cell-based, P. falciparum Indochina, OD700, 1 h, primary screen (AID 1154); settings: P. falciparum Indochina infected RBC osmotic lysis, higher = more signal, called active from +8 up or from −8 down
[14] = plasmodial surface anion channel blockers, osmotic lysis – cell-based, P. falciparum Indochina, OD700, 2 h, primary screen (AID 1155);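 further: lysis reports solute entry through the parasite surface anion channel PSAC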; settings: P. falciparum Indochina infected erythrocytes, higher = more signal, called active from +8 up or from −8 down
[15] = changes in parasitized red cell lysis, either direction – P. falciparum Indochina, OD700, 3 h, PSAC antagonist project, primary screen (AID 1156); settings: P. falciparum-infected erythrocytes, osmotic lysis, higher = more signal, called active from +8 up or from −8 down
[16] = plasmodial surface anion channel blockers, osmotic lysis – cell-based, P. falciparum Indochina, OD700, 18 h, primary screen (AID 1157); settings: P. falciparum Indochina infected erythrocytes, osmotic lysis OD700, 18 h; higher = more signal, called active from +8 up or from −8 down
[17] = S6 kinase pathway phospho-S6 level changes – cell-based, A549, cytoblot, luminescence, serum-stimulated, primary screen (AID 1158); settings: 5 h, higher = more signal;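 further: serum-stimulated A549 lung adenocarcinoma cells; signal is phosphorylated S6 detected by cytoblot immunostaining with HRP secondary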
[18] = target: NADPH oxidase 2 (Homo sapiens) (UniProt P04839); test: compounds shifting NOX2 Amplex Red fluorescence – cell-based, HEK293-NOX2, PMA-stimulated, NOX inhibitor project, primary screen (AID 1159); settings: 45 min, higher = more signal, called active from +8 up or from −8 down; further: test concentration not given here
Sequence of NADPH oxidase 2 (Homo sapiens) (P04839 whole entry, looked up): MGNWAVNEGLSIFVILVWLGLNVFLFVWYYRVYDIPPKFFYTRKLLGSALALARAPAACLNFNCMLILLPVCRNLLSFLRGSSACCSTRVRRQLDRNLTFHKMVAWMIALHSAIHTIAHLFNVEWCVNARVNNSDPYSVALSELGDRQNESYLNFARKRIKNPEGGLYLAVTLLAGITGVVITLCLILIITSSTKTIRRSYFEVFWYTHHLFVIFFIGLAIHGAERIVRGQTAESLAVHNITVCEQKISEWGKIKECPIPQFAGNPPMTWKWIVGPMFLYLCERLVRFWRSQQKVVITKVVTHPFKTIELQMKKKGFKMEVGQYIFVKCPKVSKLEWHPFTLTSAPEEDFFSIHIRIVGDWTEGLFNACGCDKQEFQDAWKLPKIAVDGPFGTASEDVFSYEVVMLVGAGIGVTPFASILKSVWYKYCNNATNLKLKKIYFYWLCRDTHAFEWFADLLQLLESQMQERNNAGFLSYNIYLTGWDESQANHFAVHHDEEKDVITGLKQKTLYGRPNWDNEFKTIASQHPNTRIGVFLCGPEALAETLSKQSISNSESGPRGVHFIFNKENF

[19] = target: NADPH oxidase 4 (Homo sapiens) (UniProt Q9NPH5); test: compounds shifting NOX4 Amplex Red fluorescence – cell-based, HEK293-NOX4, tetracycline-induced, NOX inhibitor project, primary screen (AID 1160); settings: HEK293-NOX4, Amplex Red H2O2 fluorescence, 45 min; higher = more signal, called active from +8 up or from −8 down
Sequence of NADPH oxidase 4 (Homo sapiens) (Q9NPH5 whole entry, looked up): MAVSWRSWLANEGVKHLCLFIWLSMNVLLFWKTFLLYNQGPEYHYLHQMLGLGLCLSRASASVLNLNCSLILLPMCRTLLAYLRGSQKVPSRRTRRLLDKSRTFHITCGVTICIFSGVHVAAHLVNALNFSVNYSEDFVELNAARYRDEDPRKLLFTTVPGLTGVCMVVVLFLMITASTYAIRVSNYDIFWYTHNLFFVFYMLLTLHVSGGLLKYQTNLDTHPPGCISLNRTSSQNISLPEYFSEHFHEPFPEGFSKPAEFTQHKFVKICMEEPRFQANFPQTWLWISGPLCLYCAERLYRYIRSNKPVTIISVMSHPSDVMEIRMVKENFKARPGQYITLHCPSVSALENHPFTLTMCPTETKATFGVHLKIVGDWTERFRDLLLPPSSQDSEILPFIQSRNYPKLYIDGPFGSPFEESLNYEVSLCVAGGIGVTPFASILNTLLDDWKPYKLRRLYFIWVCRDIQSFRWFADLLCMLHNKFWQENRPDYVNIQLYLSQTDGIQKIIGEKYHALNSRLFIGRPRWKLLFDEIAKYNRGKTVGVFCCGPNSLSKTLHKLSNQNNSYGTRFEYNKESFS

[20] = target: NADPH oxidase 5 (Homo sapiens) (UniProt Q96PH1); test: compounds shifting NOX5 Amplex Red fluorescence – cell-based, HEK293-NOX5, NOX inhibitor project, primary screen (AID 1161); settings: HEK293-NOX5, ionomycin, 45 min, higher = more signal
Sequence of NADPH oxidase 5 (Homo sapiens) (Q96PH1 whole entry, looked up): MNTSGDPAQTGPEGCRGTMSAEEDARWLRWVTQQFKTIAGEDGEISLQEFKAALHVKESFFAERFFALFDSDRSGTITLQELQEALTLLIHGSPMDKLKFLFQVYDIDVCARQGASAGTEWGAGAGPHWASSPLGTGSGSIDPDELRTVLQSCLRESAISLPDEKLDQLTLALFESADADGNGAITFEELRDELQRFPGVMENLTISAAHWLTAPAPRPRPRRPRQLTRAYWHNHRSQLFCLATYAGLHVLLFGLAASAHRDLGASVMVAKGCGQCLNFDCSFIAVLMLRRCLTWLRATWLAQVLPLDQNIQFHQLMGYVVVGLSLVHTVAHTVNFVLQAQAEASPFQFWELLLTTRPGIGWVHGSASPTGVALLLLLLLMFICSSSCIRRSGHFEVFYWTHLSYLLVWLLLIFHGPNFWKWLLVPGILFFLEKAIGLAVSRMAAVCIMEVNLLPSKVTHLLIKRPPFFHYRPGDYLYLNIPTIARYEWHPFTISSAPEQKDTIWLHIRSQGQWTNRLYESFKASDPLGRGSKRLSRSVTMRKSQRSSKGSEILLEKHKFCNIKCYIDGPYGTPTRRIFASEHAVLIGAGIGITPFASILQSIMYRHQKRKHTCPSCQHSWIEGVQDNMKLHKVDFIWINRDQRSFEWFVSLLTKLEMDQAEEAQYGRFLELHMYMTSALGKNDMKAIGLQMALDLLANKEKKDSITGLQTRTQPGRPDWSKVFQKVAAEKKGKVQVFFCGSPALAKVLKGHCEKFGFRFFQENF

Row | SMILES | composite z-score [1] | z-score [2] | z-score [3] | z-score [4] | z-score [5] | composite z-score [6] | composite z-score [7] | composite z-score (Torsin-1A (Homo sapiens) [8]) | composite z-score (Torsin-1A (Homo sapiens) [9]) | composite z-score [10] | z-score [11] | composite z-score [12] | z-score [13] | z-score [14] | z-score [15] | z-score [16] | z-score [17] | z-score [18] | z-score [19] | z-score [20]
1 | C=CCC(OC(C)=O)[C@@H]1[C@@H](N(Cc2ccc(-c3cccc(C(F)(F)F)c3)o2)C(=O)c2cccc3ccccc23)c2cc(OCCCO)ccc2N1C(=O)c1ccc2ccccc2n1 (stereo not given in full) | -0.0713 | -1.33 (inactive) | -0.214 (inactive) | -0.258 (inactive) | 0.0155 (inactive) | -0.32 | -0.024 | 0.17 | -0.662 | 0.259 | -0.855 (inactive) | 0.007 | 0.706 (inactive) | -0.342 (inactive) | 1.32 (inactive) | 0.139 (inactive) | 0.2 | -3.37 (inactive) | -1.17 (inactive) | -0.606
2 | COC(=O)c1ccc([C@H](NC(=O)c2ccccc2)[C@]2(C)C[C@H]2C2CCCCC2)cc1 | 0.0477 | -1.78 (inactive) | -0.718 (inactive) | 0.394 (inactive) | 1.28 (inactive) | 1.08 | 0.166 | -0.435 | 0.266 | -0.999 | -2.26 (inactive) | 0.718 | 8.84 (active) | 1.56 (inactive) | -0.281 (inactive) | 0.692 (inactive) | 0.0094 | 0.0662 (inactive) | -0.602 (inactive) | 1.22
3 | CN1C(=O)[C@]2(CCS(=O)(=O)c3ccccc3)N=C(c3ccc(OCCCO)cc3)O[C@@H]2c2ccccc21 | 0.088 | -3.67 (inactive) | 1.24 (inactive) | 1.34 (inactive) | -0.547 (inactive) | 0.294 | 0.174 | 0.0148 | 1.16 | 1.54 | -1.06 (inactive) | 0.18 | 29.6 (active) | 27.2 (active) | 2.49 (inactive) | 1.87 (inactive) | -0.0831 | 0.276 (inactive) | -0.0954 (inactive) | -1.12
4 | COC(=O)[C@@]1(Cc2ccccc2)[C@@H]2[C@@H](CC(=O)[C@H]2CC(=O)C(=O)N(C)C)CN1C(=O)c1ccccc1 | -0.087 | -0.0162 (inactive) | -0.621 (inactive) | 0.201 (inactive) | 0.983 (inactive) | 0.315 | -0.0963 | -0.115 | 0.417 | -0.829 | -0.655 (inactive) | 0.0811 | 2.19 (inactive) | 0.543 (inactive) | 0.0132 (inactive) | 0.738 (inactive) | -0.268 | 0.984 (inactive) | 0.766 (inactive) | -0.461
5 | CCOC(=O)C[C@H]1[C@H](OC(=O)c2cc3ccccc3oc2=O)[C@@H](NC(=O)C2CCCCC2)c2cc(OCCCO)ccc2N1C(=O)Cc1ccc(OC)cc1 | 0.418 | -0.588 (inactive) | -0.273 (inactive) | 0.849 (inactive) | -0.0784 (inactive) | 0.214 | 0.243 | 0.144 | 0.384 | 1.15 | -0.926 (inactive) | 0.266 | 2.92 (inactive) | 0.275 (inactive) | 0.722 (inactive) | 0.328 (inactive) | 0.0301 | 1.57 (inactive) | 1.01 (inactive) | 1.63
6 | O=C1OCCC/C=C\[C@H]2OC34C=CCN(Cc5ccccc5)C(=O)[C@H]3N(CCCCCO)C(=O)[C@@H]4C12 (stereo not given in full) | -0.238 | 0.255 (inactive) | 1.2 (inactive) | 0.732 (inactive) | 0.327 (inactive) | -1.26 | -0.186 | -0.234 | -1.75 | 0.168 | 0.435 (inactive) | -0.094 | -0.457 (inactive) | -0.172 (inactive) | -0.123 (inactive) | -0.354 (inactive) | -0.412 | 1.17 (inactive) | 0.487 (inactive) | 1.76
7 | CCCCC(O)C1C=CC2C(=O)NC(=O)C2N1Nc1ccccn1 (stereo not given) | -0.0034 | 0.294 (inactive) | -0.314 (inactive) | -0.133 (inactive) | 0.438 (inactive) | 0.0033 | 0.0225 | 0.477 | 0.203 | -0.432 | -2.16 (inactive) | 0.235 | -0.162 (inactive) | 0.387 (inactive) | -0.343 (inactive) | 0.483 (inactive) | -1.11 | -1.48 (inactive) | -2.5 (inactive) | -2.17
8 | CCCC[C@H]1OB(O)C[C@H]2C1=C(C)C[C@H]1C(=O)C=CC(=O)[C@H]12 | -0.0289 | -1.52 (inactive) | 0.244 (inactive) | 19.6 (active) | 14.8 (active) | 0.146 | -0.0292 | 0.935 | 0.527 | 1.71 | -0.202 (inactive) | -0.06 | 1.7 (inactive) | 0.183 (inactive) | 0.816 (inactive) | 0.182 (inactive) | -0.0244 | -1.12 (inactive) | -1.25 (inactive) | -1.18
9 | CCCCNC(=O)c1ccc(C#C[Si](C)(C)C)c(OC(C)=O)c1 | -0.0504 | -0.155 (inactive) | 0.305 (inactive) | -0.773 (inactive) | 0.0361 (inactive) | 0.184 | -0.12 | 0.18 | 1.1 | 0.985 | 0.151 (inactive) | -0.0032 | 12.3 (active) | 1.64 (inactive) | 1.67 (inactive) | 0.672 (inactive) | 0.726 | 1.8 (inactive) | 0.194 (inactive) | 0.0648
